# Laboratory results reported in PubChem BioAssay AID504329 (Southern Research Specialized Biocontainment Screening …, 2011).
# Hit rate of the full screen: of about 340,000 compounds, about 1,000 (0.29%) were called active. Cut-off read from the data, not from the text of the source: inconclusive = inhibition above about 27% without an active follow-up result; inactive = below that. A selection follows. Potency and affinity values are given separately.
# Test: H1N1 influenza NS1A inhibitors, functional cell based assay (AID 504329)
# Conditions: percent inhibition, at 12.5 µM, stronger effect = higher value
row,SMILES,inhibition
1,Cc1ccc(Nc2nc(N)nc(CSc3nnnn3-c3ccccc3)n2)cc1,-1.1% (inactive)
2,COc1cccc(CN(C)C(=O)c2ccc(NS(=O)(=O)c3ccc4[nH]c(=O)[nH]c4c3)cc2)c1OC,-3.23% (inactive)
3,CC(C(=O)Nc1cccc(S(=O)(=O)N2CCOCC2)c1)N1CCN(C/C=C/c2ccccc2)CC1 (configuration not stated),-4.15% (inactive)
4,CCOC(=O)Cc1csc(NS(=O)(=O)c2ccc(NC(C)=O)cc2)n1,-2.56% (inactive)
5,CCc1ccc(S(=O)(=O)/N=C2\C=C(Nc3cccc(C(=O)O)c3)C(=O)c3ccccc32)cc1,24.6% (inactive)
6,Cc1cc(C)c(S(=O)(=O)/N=C2\C=C(NS(=O)(=O)c3ccccc3)C(=O)c3ccccc32)c(C)c1,0.45% (inactive)
7,O=C(O)c1ccc(NC2=C/C(=N/S(=O)(=O)c3ccccc3)c3ccccc3C2=O)cc1,15.2% (inactive)
8,Cc1ccc(S(=O)(=O)/N=C2\C=C(Nc3cccc(C(=O)O)c3)C(=O)c3ccccc32)c(C)c1,25.4% (inactive)
9,O=C(COC(=O)c1c(F)cccc1F)Nc1ccc(N2CCCCC2)cc1,-4.21% (inactive)
10,CCOc1ccc(-n2c(SCc3cc(=O)oc4cc(C)c(C(C)C)cc34)nnc2-c2cccnc2)cc1,2.59% (inactive)
11,COc1ccc(C2CC3(CC(C)(C)NC(SC)=N3)Oc3cc(O)cc(C)c32)cc1 (configuration not stated),2.74% (inactive)
12,CCCN1CCC(NC(=O)C2CCCCC2C(=O)O)CC1 (configuration not stated),-9.23% (inactive)
13,CC(c1ccon1)N(C)C(=O)c1ccc(OC2CCN(C(=O)C3CC3)CC2)cc1 (configuration not stated),1.15% (inactive)
14,CC(=O)c1ccc(N=c2scc(C)n2C(C)C)cc1,2.71% (inactive)
15,Clc1ccc(/C=N/N2CCCCC2)cc1,10.3% (inactive)
16,CCN(CC)c1ccc(C=NN2CCCCCC2)cc1,1.15% (inactive)
17,COc1ccc(CNCC2COc3ccccc3O2)cc1 (configuration not stated),-2.36% (inactive)
18,O=C(CC1C[C@H](C(=O)N2CCCCC2)[C@@]2(CCc3ccccc3)c3[nH]c4ccccc4c3CCN2C1=O)NCCCn1ccnc1 (some centres not stated),-10.1% (inactive)
19,CCN1C(=O)/C(=C2\SC(=S)N(NC(=O)c3ccccc3O)C2=O)c2ccccc21,-6.27% (inactive)

row,SMILES,inhibition
1,CCN1C(=C2C(=O)c3ccccc3C2=O)C=Cc2ccccc21,-0.12% (inactive)
2,CCN1/C(=C2/SC(=S)N(C)C2=O)C=Cc2cc(C)ccc21,9.87% (inactive)
3,CN1C(=O)/C(=C2/C=Cc3ccccc3N2CCCS(=O)(=O)O)SC1=S,8.55% (inactive)
4,CCN1/C(=C2\OC(=S)N(C)C2=O)C=Cc2ccccc21,4.12% (inactive)
5,COCCN1C(=O)/C(=C2/C(=O)N(CC(=O)Nc3ccccc3Cl)c3ccccc32)SC1=S,1.06% (inactive)
6,CCN1C(=O)/C(=C2\C=Cc3ccccc3N2CC)OC1=S,20.4% (inactive)
7,CCCN1/C(=C2/SC(=S)N(CC)C2=O)C=Cc2ccccc21,-4.1% (inactive)
8,CC(SCc1ccccc1)C(=O)Nc1ccccc1F (configuration not stated),4.17% (inactive)
9,N#Cc1c(Sc2ncc(C(F)(F)F)cc2Cl)nsc1C/C=N\OCc1ccccc1Br,-7.95% (inactive)
10,Cn1nc(C(C)(C)C)cc1C(=O)NNC(=O)c1ccc(C(F)(F)F)cc1,-21.4% (inactive)
11,O=C(NNc1cccc(Cl)n1)c1ccccc1CC[N+](=O)[O-],-1.98% (inactive)
12,CCn1nc(NS(=O)(=O)c2ccc([N+](=O)[O-])cc2)c2cc3ccccc3nc21,4.22% (inactive)
13,CCC(C)(C)C1CCC2(CC1)NC(=O)N(CC(=O)N(C)Cc1ccc3c(c1)OCCO3)C2=O (configuration not stated),-14.3% (inactive)
14,CCN1C(=O)/C(=c2\o/c(=C3\C=Cc4ccccc4N3CC)c(=O)n2CC)SC1=S,19.6% (inactive)
15,CCN1/C(=C2\C(=O)N(C)C(=S)N2C)C=Cc2ccccc21,6.98% (inactive)
16,O=C(NCCO)Nc1ccc(Cl)cc1,0.44% (inactive)
17,Cc1ccc(S(=O)(=O)CCC(=O)Nc2nccs2)cc1,6.51% (inactive)
18,O=C(Cc1c[nH]c2ccccc12)NNCc1ccc(N(CCCl)CCCl)cc1,14.4% (inactive)
19,O=C(O)c1ccc(N=Nc2c(O)[nH]c3ccccc23)cc1,-7.55% (inactive)

row,SMILES,inhibition
1,Oc1[nH]c2ccccc2c1N=Nc1ccc(F)cc1,-3.37% (inactive)
2,O=C(Cc1ccc(Cl)c(Cl)c1)N1CCOCC1,-9.69% (inactive)
3,Cc1ccc(C(=O)N/N=C\c2ccccc2[N+](=O)[O-])cn1,4.04% (inactive)
4,Cc1cc([N+](=O)[O-])cc(/C=N\NC(=O)C2COc3ccccc3O2)c1O (configuration not stated),19.3% (inactive)
5,O=C(N/N=C/c1ccccc1[N+](=O)[O-])c1cccs1,-0.41% (inactive)
6,Cc1cc(C(=O)N/N=C/c2cc(Cl)cc([N+](=O)[O-])c2O)n[nH]1,-7.04% (inactive)
7,O=C(N/N=C/c1cccc([N+](=O)[O-])c1O)C(O)(c1ccccc1)c1ccccc1,-8.83% (inactive)
8,O=C(N/N=C\c1cc2c(cc1[N+](=O)[O-])OCO2)c1cccs1,-1.36% (inactive)
9,CCNC(=S)N(Cc1ccc2c(c1)OCO2)C1CC(=O)N(c2ccc(OC)cc2)C1=O (configuration not stated),-4.24% (inactive)
10,O=C(NCCN1CCOCC1)C(=O)NCc1ccco1,-2.57% (inactive)
11,CC1CCC(NC(=O)CSc2nncs2)CC1 (configuration not stated),1.05% (inactive)
12,Cc1cc2nc(-c3ccc(SCC(=O)Nc4ccc(S(=O)(=O)NC5CC5)cc4)nc3)[nH]c2cc1C,-2.72% (inactive)
13,C=CCOc1ccccc1/C=C/C(=O)O,1.54% (inactive)
14,CC(=O)c1ccc(N(C)C)c2c(N(C)C)cccc12,-6.19% (inactive)
15,CN(C)c1cccc2c(/C=N/O)ccc(N(C)C)c12,5.22% (inactive)
16,Cc1ccc(-n2nc(C)c3c2OC(N)=C(C#N)C3c2ccco2)cc1 (configuration not stated),15.8% (inactive)
17,Cc1nn(-c2ccccc2)c2c1C(c1ccccc1)C(C#N)=C(N)O2 (configuration not stated),-4.13% (inactive)
18,Cc1nn(-c2ccccc2)c2c1C(c1cccs1)C(C#N)=C(N)O2 (configuration not stated),11.8% (inactive)
19,Cc1ccc(-n2nc(C)c3c2OC(N)=C(C#N)C3c2ccncc2)cc1 (configuration not stated),-2% (inactive)
